# Screening results as filed in PubChem BioAssay.
# In the library only some 2.9% were active in any assay of this set; here they are far more common.
# HEK293 cAMP ctrl: raises cAMP in parental HEK293 cells, TSHR agonist counter-screen; parental HEK293 CNG cAMP sensor, membrane potential fluorescence; Potency, µM (series often up to 57.1 µM), usual class: activators; hit rate 2.5% among 73,000; active means well fitted activation curve with a large enough effect; inconclusive means small, poorly fitted or top-dose-only effect; inactive means no such curve, though single readings can be large or run the other way; further: nearly all actives have a fitted effect of over 55% in size
#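 Parental HEK 293 cells stably expressing a modified CNG channel (no TSHR) report cAMP rise as membrane depolarization. Membrane potential dye with 100 uM RO 20-1724 was loaded for 60 min at room temperature, then compound added for 30 min; fluorescence read at 590 nm.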
# TSHR ag: TSH receptor (human) agonism; P16473; HEK293-CNG-TSHR cells (CNG channel as cAMP sensor), membrane potential dye, cAMP; Potency, µM (doses to about 57.1 µM), usual class: activators; AID 926; hit rate 0.48% among 73,000; active means well fitted activation curve with a large enough effect in the main read-out, with a control signal flat, not every such curve was filed as active; inconclusive means small, poorly fitted or top-dose-only effect, or a change in a side signal; inactive means no such curve, though single readings can be large or run the other way; reference of the percent scale not stated here;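 further: the control signal comes from parental cells without the receptor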
# Target sequence (P16473 whole entry, looked up): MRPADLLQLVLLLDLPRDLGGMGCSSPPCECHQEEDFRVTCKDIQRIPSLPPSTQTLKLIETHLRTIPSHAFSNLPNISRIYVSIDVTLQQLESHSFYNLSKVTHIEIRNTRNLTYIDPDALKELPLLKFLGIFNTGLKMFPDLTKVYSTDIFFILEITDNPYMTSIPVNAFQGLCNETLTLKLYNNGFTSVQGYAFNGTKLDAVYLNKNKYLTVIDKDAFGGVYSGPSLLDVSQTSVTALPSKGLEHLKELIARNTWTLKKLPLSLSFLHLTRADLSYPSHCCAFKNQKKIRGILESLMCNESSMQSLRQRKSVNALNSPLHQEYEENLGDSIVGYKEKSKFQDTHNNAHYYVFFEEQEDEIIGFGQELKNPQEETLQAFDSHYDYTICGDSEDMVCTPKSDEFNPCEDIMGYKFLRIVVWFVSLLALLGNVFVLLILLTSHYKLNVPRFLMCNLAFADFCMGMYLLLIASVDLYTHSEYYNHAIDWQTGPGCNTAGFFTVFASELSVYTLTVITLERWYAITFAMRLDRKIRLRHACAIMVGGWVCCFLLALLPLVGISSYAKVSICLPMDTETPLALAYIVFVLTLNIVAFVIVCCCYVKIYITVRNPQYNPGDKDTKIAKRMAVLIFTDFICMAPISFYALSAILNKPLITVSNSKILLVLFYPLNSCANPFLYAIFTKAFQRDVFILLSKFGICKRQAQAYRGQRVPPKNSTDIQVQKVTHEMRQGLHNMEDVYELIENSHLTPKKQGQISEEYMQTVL
#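 HEK 293 cells stably expressing TSHR and a cAMP-gated CNG channel; parental CNG-only cells as counterscreen. Cells preloaded 60 min with membrane potential dye plus 100 uM RO 20-1724, then compound 30 min; fluorescence read at 590 nm.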
# A number is an active result; – = inactive; ? = inconclusive; · = no result shown; ! = not confirmed by another sample; [ ] = another dose, or the depositor's remark.
SMILES,HEK293 cAMP ctrl,TSHR ag
O=C(c1csc2c1CCCC2)N1CCN(c2ncccn2)CC1,–,–
NC(=O)CSc1nnc(-c2ccc(O)cc2)n1Cc1ccco1,–,–
COc1ccc(CN(CCN(C)C)Cc2ccccc2)c(OC)c1,12.6µM,?
O=C(CSc1n[nH]c(=O)[nH]c1=O)c1ccccc1,–,–
NC[C@](O)(CS(=O)(=O)O)c1ccc(Cl)cc1,–,0.126µM!
CC#C[C@@]1(O)CC[C@@H]2[C@@H]3CCC4=CC(=O)CCC4=C3[C@@H](c3ccc(N(C)C)cc3)C[C@]21C,–,–
O=C(O)[C@@H]1[C@@H]2C[C@H]([C@@H](Br)[C@H]2N2C(=O)CCC2=O)[C@@H]1C(=O)O,–[11.4 µM],–[11.4 µM]
CO[C@@H]1/C=C\CC(=O)N[C@@H](C)C(=O)OC[C@@H](OC)[C@H](C)CCCC(=O)OC[C@H]1C,–[11.4 µM],–[11.4 µM]
COc1ccc([C@@H](Nc2ccccn2)c2cc(C(C)(C)C)cc(C(C)(C)C)c2O)cc1,–[11.4 µM],–[11.4 µM]
CCOC(=O)C1CCN(c2nc(-c3ccccc3)nc3c2oc2ccccc23)CC1,–,·
CCc1ccc(-c2nnn(CCC(=O)OC)n2)cc1,7.94µM,?
O=c1c(CCc2ccccc2)nc2cncnc2n1Cc1ccccc1,–,–
Cc1cc(/C=N/n2cnnc2)c(C)n1-c1ccc(Cl)cc1Cl,3.2µM,?
CCN(CC)CCCN(C(=O)c1cccs1)c1nc(-c2ccc(OC)cc2)cs1,–,?
COC(=O)c1ccc(Cn2cnc3c(cnn3-c3ccc(C)c(C)c3)c2=O)o1,3.2µM,?
O=[N+]([O-])c1ccc(CCO)cc1,–,?
COc1ccc(S(=O)(=O)N2CCCCC2)cc1C(C)C,32µM,?
CC(CC(=O)O)(CC(=O)O)c1ccccc1,–[11.4 µM],–[11.4 µM]
Cc1ccc(C2Nc3ccccc3-c3nc4ccccc4n32)o1 (stereo unspecified),20µM,?
CCC[C@@H]1C[C@@]1(CCC)C(NC(=O)c1ccco1)c1ccc(Cl)cc1 (stereo partly specified),10µM,?
Cc1ccc(C(C(=O)NC2CCCC2)N(Cc2ccc(F)cc2)C(=O)c2csnn2)o1 (stereo unspecified),15.8µM,?
CCCCc1ccc(Nc2ncnc3nc[nH]c23)cc1,–,–
CN(C)c1nc(Oc2ccc(C(=O)OCC(=O)Nc3ccccc3)cc2)nc(N(C)C)n1,3.2µM,?
NC(N)=N/N=C(\c1ccc(Cl)cc1)C1CC1,–[11.4 µM],–[11.4 µM]
Nc1[nH]c(=S)[nH]c(=O)c1N=Nc1c(Br)cc(S(N)(=O)=O)cc1Br,–[11.4 µM],–[11.4 µM]
SMILES,HEK293 cAMP ctrl,TSHR ag
CCCCNC(=O)c1ccc(Cc2nc3ccccc3[nH]2)cc1,–,–
COc1ccc(-c2nc(CS(=O)(=O)CC(=O)NCCc3cc(OC)ccc3OC)c(C)o2)cc1,25µM,?
CCCN(CCC)C(C(=O)Nc1cccc(OC)c1)c1ccccc1 (stereo unspecified),25µM,?
COc1ccccc1CNc1ncnc2ccc(-c3ccc(N(C)C)cc3)cc12,–,?
COc1ccc(-c2ccc(-c3nnc(Cc4ccc(OC)c(OC)c4)o3)cc2)cc1,–,·
O=C(CSc1nnnn1Cc1ccccc1)c1ccccc1,32µM,?
COc1ccc(C(c2nnnn2CC2CCCO2)N2CCN(c3cccc(C)c3C)CC2)cc1 (stereo unspecified),7.94µM,?
CO/N=C(\C(=O)N[C@@H]1C(=O)N2C(C(=O)O)=C(CSc3nc(=O)c(O)nn3C)CS[C@@H]12)c1csc(N)n1,–,–
CC(C)C(c1nnnn1C1CCCC1)N1CCCc2ccccc21 (stereo unspecified),–,·
CO[C@@H]1COC(=O)C/C=C\[C@H](C)[C@H](OC)COC(=O)[C@H](C)NC(=O)C/C=C\[C@H]1C,–[11.4 µM],–[11.4 µM]
Cc1cc(C)c(-c2cc([C@H](C)O/N=C\[C@@H](C)[C@H](OCc3ccccc3)C(C)C)on2)c(C)c1,–[11.4 µM],–[11.4 µM]
c1nc(N2CCNCC2)c2cc(-c3ccoc3)ccc2n1,–,–
COc1ccccc1CNc1ncnc2ccc(-c3ccccc3OC)cc12,–,13µM
CN1CCN(c2ncc3nc(-c4cc(F)cc(F)c4)c(=O)n(CCC#N)c3n2)CC1,–,–
COC(=O)C1=C(C)NC(C)=C(C(=O)OCCN(C)Cc2ccccc2)[C@@H]1c1cccc([N+](=O)[O-])c1,–,–
Cc1ccccc1/C=C\C1=NCCN1,–,0.13µM
COC(=O)C1=C(C)N(Cc2ccccc2)C2=C(C(=O)c3ccccc3)C(c3ccccc3)[C@@](O)(C(=O)OC)C(=O)N2C1c1ccccc1 (stereo partly specified),–[11.4 µM],–[11.4 µM]
O=C(O)c1c2c(c(O)c3c1CN(C1CCCCC1)CO3)OCN(C1CCCCC1)C2,–[11.4 µM],–[11.4 µM]
Cc1cc(NC(=O)CSc2nnc(COc3cccc(C)c3C)n2Cc2ccco2)no1,–,–
CCN(CCCNC(=O)CCc1nc(-c2ccc(OC)cc2)no1)c1cccc(C)c1,–,12.6µM
COc1cc(S(=O)(=O)N(Cc2ccc(C)cc2)C2CCCCC2)ccc1-n1cnnn1,–,–
COc1ccc(CNc2ccnc(-c3ccccc3OC)n2)c(OC)c1,–,·
NCCCCCc1nnc(SCc2cccc(Cl)c2)o1,–,–
CN(C)CCCSc1ccccc1NC(=O)/C=C\c1ccccc1,–,–
CCN(Cc1ccccc1)Cc1cc(OC)cc(OC)c1,5.01µM,?
SMILES,HEK293 cAMP ctrl,TSHR ag
CC(=O)OC[C@@H]1O[C@H](CCO/N=C(\C)CCN2CCc3nc(-c4ccccc4)c(-c4ccccc4)cc3C2)C=C[C@@H]1OC(C)=O,–[11.4 µM],–[11.4 µM]
COc1ccc(CNc2ncncc2-c2ccccc2Cl)c(OC)c1,32µM,?
CN(Cc1cccs1)c1ncnc2sccc12,15.8µM,?
Clc1cc2c(c(CSC3=NCN(CC4CC4)CN3)c1)OCOC2,–[11.4 µM],·
c1coc(CNc2nc3sc4c(c3c3ncnn23)CCCC4)c1,–,–
Cn1c(=O)c(-c2cc(F)cc(F)c2)nc2cncnc21,–,·
CCCOc1c(OC)cccc1C1CC(=O)Nc2cc(OC)c(OC)c(OC)c21 (stereo unspecified),–,–
CO[C@@H]1COC(=O)C/C=C\[C@@H](C)[C@H](OC)COC(=O)C/C=C\[C@H]1C,–[11.4 µM],–[11.4 µM]
CN(c1ccc(C(=O)Nc2nccs2)cc1)S(=O)(=O)c1ccccc1,32µM,?
O=C(CSC1=NCCN1)c1ccccc1,–[11.4 µM],–[11.4 µM]
CC#CCN(CC#CC)S(=O)(=O)c1ccc(-n2cnnn2)c(OC)c1,13µM,?
CCOC(=O)C(C)(C)[C@H](O)C(C)C,–[11.4 µM],–[11.4 µM]
CS(=O)(=O)Nc1cccc(-c2ccc3ncnc(N4CCNCC4)c3c2)c1,–,–
N[C@@H](Cc1cc(CP(=O)(O)O)cc(-c2ccccc2Cl)c1)C(=O)O,–,–
CN1CCC(CNC(=O)c2ccc(Cc3nc4ccccc4[nH]3)cc2)CC1,–,–
O=C(O)c1ccccc1NS(=O)(=O)c1ccc(F)c(Cl)c1,–,–
Cc1cc(/C=N/n2cnnc2)c(C)n1-c1cccc(Cl)c1,–,25µM
COc1cccc(-c2ccc3ncnc(Nc4ccccc4)c3c2)c1,20µM,?
CCOCC(=O)Nc1cc(C(=O)OC)ccc1C(=O)OC,–,–
CCNc1ncc2nc(-c3ccc(Cl)cc3)c(=O)n(Cc3ccc(F)cc3)c2n1,–,–
O=C(O)c1oc(C(=O)O)c(C(=O)O)c1C(=O)O,–[11.4 µM],–[11.4 µM]
CCOC(=O)c1[nH]c(C)c(C(=O)NC2CCCCCC2)c1C,–,–
COc1ccc(-c2noc(CCC(=O)Nc3ccc(C)c(C)c3)n2)cc1,–,–
O=C(CSc1nc2sc3c(c2c(=O)n1Cc1ccco1)CCC3)N1CCc2ccccc21,–,–
CCOc1ccc2nc(NC(=O)CSc3nnnn3C3CCCCC3)sc2c1,–,–
COC(=O)c1ccc(NC(=O)c2sc3nc(-c4ccccc4)cn3c2C)cc1,31.6µM,?
CC(=O)c1ccc(-c2nc3ccccc3n2C)o1,–,–
CN(c1ccccc1)C(c1ccc(F)cc1)c1nnnn1C1CCCC1 (stereo unspecified),12.6µM,?
COc1ccc(-n2nc(C(=O)Nc3ccc4c(c3)OCO4)c3ccccc3c2=O)cc1,16µM,?
O=C(NCCO)c1ccc(-n2c(=O)c(=O)[nH]c3ccccc32)cc1,–,–
